# Source: PubChem
# This is a sample that favours compounds with a hit; in the whole collection about 0.88% have one here.
# Glioma ERSR ind: induces the endoplasmic reticulum stress response in human glioma cells. U87-MG GRP78 promoter luciferase reporter, 16 h. Potency, µM, inactives show at the top dose activation, most hits filed as activators. actives 0.02% (n = 420,000). AID 602332; note: potency is the fitted concentration of half-maximal effect; series mostly up to about 76 µM; % of control where 0% means no effect; nearly all actives have a fitted effect of over 35% in size
#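 ERSR induction read as luciferase luminescence (Bright-Glo, 10 min at room temperature) in stably transfected human U87-MG glioma cells exposed to compounds for 16 h, using GRP78 as sensor.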
# Six1-Eya2 blk: inhibitors of human Six1/Eya2 interaction. Q15475+O00167. AlphaScreen GST-Six1/His-Eya2 binding, biochemical; hits give low values. activity change, % (concentration not given with the values). actives 0.56% (n = 360,000). AID 651725; in the data active = activity change below about -65%; inconclusive = mostly about -30% to -63%; note: % is set by controls: 0 for no effect and ±100 for the full control effect
#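 GST-Six1 + His-Eya2 (5X stock: 250/500 nM); Tris pH 8.0, 300 mM NaCl, 0.05% BSA, 0.02% Tween 20; GSH donor/Ni acceptor beads; 1 h 37 °C dark; AlphaScreen readout.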
# CtBP-E1A blk: CtBP/E1A binding inhibition; AlphaScreen GST-E1A/His-CtBP binding, 1536-well; hits give low values; activity change, % (test concentration not listed); actives 0.49% (n = 340,000); AID 651724; in the data active = activity change below about -65%; inconclusive = mostly about -30% to -63%; note: % is set by controls: 0 for no effect and ±100 for the full control effect
#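 GST-E1A and His-tagged CtBP (125 nM each as 5X stock) were preincubated with pin-transferred compound for 2 h at 37 °C in the dark, then glutathione donor and nickel acceptor beads were added for 1 h before AlphaScreen reading.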
# Akt phos inh: Akt phosphorylation inhibition. Neuro2A IGF-stimulated pAkt S473 HTRF, 20 min; hits give low values. activity change, % for hits at 50 µM. actives 0.32% (n = 360,000). AID 651550; in the data active = activity change below about -80%; inconclusive = mostly about -51% to -80%; note: % is set by controls: 0 for no effect and ±100 for the full control effect
#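 Neuro2A cells in DMEM with 0.5% FBS, overnight at 37 deg C, given compound at single 50 µM final, then IGF (6 nM final) for 20 min at 37 deg C. Lysed; phospho-Akt Ser473 by HTRF after 24 h, 665/615 ratio.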
# RGS4 inhibitor: inhibitors of human regulator of G protein signaling 4 | Transcreener GDP fluorescence polarization, RGS4-accelerated GTP hydrolysis | Potency, µM (top dose mostly 114 µM), for inactives: at the highest dose activity change, negative = inhibition, most hits filed as inhibitors | actives 0.039% (n = 390,000); note: potency is the fitted concentration of half-maximal effect; % is set by controls: 0 for no effect and ±100 for the full control effect; nearly all actives have a fitted effect of over 75% in size
# Target sequence (P49798 whole entry, looked up): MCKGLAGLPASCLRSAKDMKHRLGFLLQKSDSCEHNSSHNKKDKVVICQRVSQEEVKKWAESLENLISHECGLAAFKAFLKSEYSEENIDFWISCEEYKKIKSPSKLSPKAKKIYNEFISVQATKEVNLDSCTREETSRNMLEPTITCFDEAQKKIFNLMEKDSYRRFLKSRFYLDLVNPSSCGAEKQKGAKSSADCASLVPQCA
#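 MLSMR compounds (23 nl, pin-transferred) preincubated 10 min at room temperature with a 500nM (2x) first reagent, then RGS4 at 900nM (2x) plus Transcreener GDP mix added; fluorescence polarization (620/688 nm) read before and after 90 min at 30 °C.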
# * marks the source's active call; other numbers are inactive results; i = inactive; u = inconclusive; x = no result given; [ ] = dose if it differs, or a comment. Unless noted, calls come from the whole dose curve; as a rule, active = well fitted curve in the direction sought with a large enough effect; inconclusive = small, poorly fitted or top-dose-only effect, or another doubt; inactive = no such curve, though single readings can be large; an effect the other way counts as inactive or inconclusive.
SMILES,Glioma ERSR ind,Six1-Eya2 blk,CtBP-E1A blk,Akt phos inh,RGS4 inhibitor
CCSc1nnc(-c2cnn(-c3ccccc3)c2-n2cccc2)n1C,-2%,-2,-6,-115%*,-8%
CCOC(=O)c1cn(-c2ccccc2)nc1-c1ccncc1,-1%,-13,-14,-118%*,-8%
O=c1ccc(-c2ccc(S(=O)(=O)NCC3CCN(Cc4ccccc4F)CC3)s2)n[nH]1,-2%,-84*,-88*,i,6%[56.9 µM]
O=c1cc(O)c2c([nH]1)CCC2,-1%,x,x,x,x
CC(=O)c1ccccc1-c1ccc2c(c1)CC(CNC(=O)c1cc(C)on1)O2 (stereo not given),1%,x,x,x,x
CCCCCCCC(=O)CC[C@H]1[C@@H](C/C=C/CCCC(=O)OC(C)C)[C@@H](O)C[C@H]1O,-7%,x,x,x,x
O=C(CSc1nnc(NC2CCCCC2)s1)Nc1ccc2c(c1)C(=O)c1ccccc1C2=O,5%,u,x,i,8%
CCCCN(CC)c1nc(C)nc2c1c(C)c(C)n2-c1c(C)cc(C)cc1C,-7%,x,x,x,x
Cc1cccc(OCCCC(=O)O)c1,-5%,-5,-3,i,22%
Cc1cc(=O)[nH]c(N/N=C/c2ccc(-c3ccc(F)cc3)o2)n1,5%,-85*,-82*,i,u
Cc1ccc(C(=O)Nc2c(C)n(C)n(-c3ccccc3)c2=O)cc1S(=O)(=O)N1CCOCC1,-4%,7,7,i,-27%
O=C(OCc1ccccc1)N1CCN(/[N+]([O-])=N/Oc2ccc([N+](=O)[O-])cc2[N+](=O)[O-])CC1,-11%,x,x,x,x
CC1(C)OC2OC(C(=O)N/N=C/c3cc(Br)ccc3O)C3OC(C)(C)OC3C2O1 (stereo not given),-5%,-82*,-90*,i,3%
CC(c1ncncc1F)[C@](O)(Cn1cncn1)c1ccc(F)cc1F (stereo not given in full),-2%,x,x,x,x
CC(=O)OCP(C)(=O)COC(C)=O,1%,9,-1,-121%*,8%
CNC(=O)[C@@H]1C[C@@H](NCc2cccc(Oc3ccccc3)c2)CN1C(C)C,-2%,x,x,x,x
CC(=O)Nc1ccc(C(=O)N2CCCC(n3cc(C(=O)NCC(C)C)nn3)C2)cc1 (stereo not given),0%,x,x,x,x
C/C(=N\NC(=O)COc1ccccc1-c1ccccc1)c1cccnc1,-4%,1,1,i,-12%
O=C(O)c1cccc(Cn2c(Cl)c(/C=N/NC(=O)c3ccc(O)cc3)sc2=O)c1,3%,u,-67*,i,-14%
CCCC(=O)Nc1cccc(NC(=O)c2ccc3c(c2)OCO3)c1,0%,0,3,-115%*,28%
Cn1ccnc1C1CCCCN1C(=O)CN1Cc2ccccc2OC(c2ccccc2F)C1 (stereo not given),-2%,x,x,x,x
COc1ccc(N=Nc2cc(-c3ccccc3)ccc2O)cc1,3%,u,-69*,i,22%
CCOc1ccc(NC(=O)Cn2nc(-c3ccccc3Cl)n(CC)c2=S)cc1,-3%,-8,2,i,-2%
O=C(N/N=C/C(Br)=C\c1ccccc1)c1ccc2nc[nH]c2c1,1%,-20,-77*,i,u
CCOC(=O)c1cccc(NC(=O)c2cccnc2)c1,-2%,1,0,i,12%
SMILES,Glioma ERSR ind,Six1-Eya2 blk,CtBP-E1A blk,Akt phos inh,RGS4 inhibitor
CCOc1ccc(S(=O)(=O)N2CCN(C)CC2)cc1NC(=O)c1ccccc1F,-3%,-69*,1,i,-4%
CC(=O)Oc1cc(C)c(OC(C)=O)c2ccccc12,-12%,x,x,x,x
Cc1cc2c(c(-c3nc4ccccc4s3)c1)OC(CNC(=O)c1occc1C)C2 (stereo not given),-2%,x,x,x,x
COc1cc(OC)c(/C=C/c2cc3ccccc3c[n+]2C)c(OC)c1,-7%,x,x,x,x
CCOc1ccc(C(=O)NCCN(C)C)cc1,-6%,3,6,i,-5%
O=C(Nc1ccccc1)c1cc2c(=O)c3ccccc3oc2nc1C(F)(F)F,-3%,-2,4,-94%*,5%
Cc1ccccc1OCC(=O)NNC(=O)c1ccc(-c2ccccc2)cc1,-3%,-6,-2,-83%*,14%
COCCCNC(=O)/C(C#N)=C/c1c(N2CCN(C)CC2)nc2c(C)cccn2c1=O,-4%,-3,12,i,-2%
COC(=O)/C=C/c1ccccc1CN1[C@@H](CC(=O)OC)c2ccccc2S1(=O)=O,-5%,-24,-83*,i,-11%
Oc1c(Cl)cc(CN2CCOCC2)c2cccnc12,-3%,-89*,x,i,-33%
Nc1ccc(Br)c2cccnc12,-3%,9,22,i,-34%
Oc1c(CN2CCc3ccccc3C2)cc(Cl)c2cccnc12,-4%,-93*,-89*,i,-37%
Cn1c(=O)c(C(=O)NNC(=O)c2ccccc2Br)c(O)c2ccccc21,2%,-66*,u,i,2%
CCCCC(=O)NC(c1ccc(Cl)cc1Cl)c1ccc2cccnc2c1O (stereo not given),-4%,-29,u,i,-52%[56.9 µM]
NC(=O)c1ccccc1NC(=O)c1cccc(C(=O)Nc2ccccc2C(N)=O)n1,-1%,-83*,-76*,i,-41%
CCCCCOC(=O)C(C)Sc1n[nH]c(=O)[nH]c1=O (stereo not given),-1%,4,9,i,-6%[11.4 µM]
Nc1nnnn1/N=C/c1ccco1,-2%,-2,5,-130%*,-8%
COc1cc(/C=C(\C#N)c2nc3ccc(C)cc3[nH]2)cc([N+](=O)[O-])c1O,u,-73*,-75*,i,-12%
CCc1ccc(OC(=O)/C=C/c2ccco2)cc1,1%,22,7,i,3%
COc1cccc(/C=N/NC(=O)CNC(=O)c2cccnc2)c1O,-3%,-71*,-87*,i,-9%
CCc1cc(/C(Cc2csc(C)n2)=N/O)c(O)cc1O,1%,-12,-7,-104%*,-14%
COc1cccc(CNc2ccc(N3CCCCC3)cc2)c1OC,-2%,-66*,u,i,u
CCCC1(C)C(C#N)(C#N)C1(C#N)C#N,-14%,x,x,x,9.5µM*
CCC(=O)Nc1ccc(Cl)c(-c2nc3ncccc3o2)c1,-3%,-68*,u,i,-10%
COc1ccc(CN2CCOc3c(O)cc(-c4cc(C)c5ccc(F)cc5n4)cc3C2)c(O)c1,-2%,x,x,x,x
